# Most compounds without a hit are left out; they make up all but 1.3% or so of the library.
# UBC13 polyUb: UBC13 polyubiquitin chain formation inhibitors, primary screen, biochemical, TR-FRET, uHTS; inhibition, % at 20 µM; 0.47% of 330,000 active; AID 485273, 2010; in the data active = inhibition above about 45%, passing the limit was not always enough
# Target sequence (P61088 whole entry, looked up): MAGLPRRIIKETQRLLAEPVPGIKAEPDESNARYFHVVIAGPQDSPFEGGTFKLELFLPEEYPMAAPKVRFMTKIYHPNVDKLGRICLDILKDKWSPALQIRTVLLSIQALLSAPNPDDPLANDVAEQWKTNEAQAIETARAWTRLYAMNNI
# PREPL inhibitor: PREPL enzyme inhibitors, primary screen, biochemical, fluorescence polarization; Prolyl endopeptidase-like (Homo sapiens), Q4J6C6; recombinant PREPL, fluorescence polarization activity-based probe; inhibition, % at 5.96 µM; 0.68% of 320,000 active; in the data active = inhibition above about 43%
# DNA FID counter: compounds displacing fluorescent DNA intercalator, primary screen, artefact control for HCV NS3 helicase inhibitor project, biochemical, FID fluorescence; DNA fluorescent intercalator displacement; inhibition, % at 7.9 µM; 0.17% of 290,000 active; in the data active = inhibition above about 37%;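 also: higher means more ethidium bromide displaced from hairpin DNA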
# RAD52 inh: RAD52 DNA annealing inhibitors, primary screen, biochemical, FRET, single point, set 2. DNA repair protein RAD52 homolog (Homo sapiens), P43351. recombinant RAD52 DNA annealing, FRET fluorescence. inhibition, % at 18.7 µM. 0.46% of 360,000 active. AID 651710, 2012;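 active = every replicate showing at least 50% inhibition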
# Target sequence (P43351 whole entry, looked up): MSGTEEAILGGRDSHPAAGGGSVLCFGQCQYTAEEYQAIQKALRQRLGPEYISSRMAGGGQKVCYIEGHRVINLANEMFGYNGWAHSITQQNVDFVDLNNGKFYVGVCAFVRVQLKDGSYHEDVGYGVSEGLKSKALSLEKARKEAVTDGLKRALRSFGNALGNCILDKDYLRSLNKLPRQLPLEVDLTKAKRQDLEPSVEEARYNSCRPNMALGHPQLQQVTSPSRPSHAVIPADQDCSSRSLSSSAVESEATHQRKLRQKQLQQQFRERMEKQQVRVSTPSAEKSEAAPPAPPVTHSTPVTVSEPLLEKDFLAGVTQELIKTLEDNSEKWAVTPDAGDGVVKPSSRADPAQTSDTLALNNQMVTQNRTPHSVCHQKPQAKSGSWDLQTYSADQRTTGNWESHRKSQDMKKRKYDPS
# RAD54 branch: inhibitors of human RAD54 branch migration, primary screen, biochemical, fluorescence, single point | DNA repair and recombination protein RAD54-like (Homo sapiens), Q92698 | RAD54 Holliday junction branch migration, FAM/BHQ fluorescence | inhibition, % at 10.4 µM | 0.14% of 360,000 active | AID 602329, 2012;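 active = mean normalized replicate activity at least 40 and at least half of replicates scoring 40 or more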;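 also: inhibitors cause a drop in the FAM fluorescence signal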
# MIN6 prolif: inducers of MIN6 beta-cell proliferation, primary screen, ATP luminescence, uHTS | 0.29% of 330,000 active | AID 2380, 2010 | proliferation, % at 10 µM | MIN6 cells proliferation, ATPlite luminescence, 48 h; cells starved in 0.2% serum; 100% = growth in 10% serum;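 active = compounds whose signal lies at least 3.5 SD above the mean of all wells on their plate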
# Hits are given with their value; i = inactive; ? = inconclusive; nt = not tested or not shown; ! = not active in a repeat.
SMILES,UBC13 polyUb,PREPL inhibitor,DNA FID counter,RAD52 inh,RAD54 branch,MIN6 prolif
CO[C@H]1CN(C)C(=O)c2ccc(NC(=O)c3cnccn3)cc2OC[C@H](C)N(CC2CC2)C[C@H]1C,nt,nt,nt,i,nt,nt
CC(C)Oc1cc(C(=O)N2CCC(N3CCCCC3)CC2)ccc1Nc1nnc(Cl)c(Nc2ccccc2S(C)(=O)=O)n1,nt,nt,nt,nt,i,nt
Cc1nc2c3cc(Cl)ccc3n(CCN3CCCCC3)c2s1,i,i,39,nt,i,i
O=C(Nc1ccc(F)cc1)N1CCCCN2[C@H](CO)[C@H](c3ccc(-c4ccccc4F)cc3)[C@H]2C1,nt,nt,nt,60,i,nt
CN(C)CC/C=C1\c2cc(F)ccc2CSc2ccccc21,i,i,i,nt,nt,i
COc1cccc(-c2ccc(C3[C@H]4CNC[C@@H]3N4S(=O)(=O)c3cccc(Cl)c3)cc2)c1 (stereo not given in full),nt,nt,nt,53,nt,nt
C[C@H](CO)N1C[C@H](C)[C@@H](CN(C)Cc2ccc(Oc3ccccc3)cc2)Oc2ccc(NC(=O)Nc3ccc(C(F)(F)F)cc3)cc2CC1=O,nt,nt,nt,nt,i,nt
c1ccc(-c2nc(N3CCOCC3)c3ccccc3n2)nc1,i,i,i,nt,i,i
CO[C@H]1CN(C)C(=O)c2cc(NC(=O)Nc3cc(Cl)cc(Cl)c3)ccc2OC[C@H](C)NC[C@H]1C,nt,nt,nt,i,nt,nt
Fc1ccc(-c2ccc(C3[C@@H]4CN(Cc5ccccc5)C[C@H]3N4)cc2)cc1 (stereo not given in full),nt,nt,nt,78!,nt,nt
CCN1CCN(c2nc3c(c(=O)n(C)c(=O)n3C)n2Cc2cccc3ccccc23)CC1,i,46,i,nt,nt,i
O=C(Nc1ccc(F)cc1)N1CCCCN2[C@H](CO)[C@@H](c3ccc(-c4ccccc4F)cc3)[C@H]2C1,nt,nt,nt,53,i,nt
O=C(NC1CCC1)[C@@H]1[C@@H](CO)[C@@H]2Cn3c(ccc(-c4ccccc4F)c3=O)[C@@H]2N1Cc1ccncc1,nt,nt,nt,85,i,nt
O=C(CN1C(=O)/C(=C\c2cccc(Cl)c2)Sc2ccccc21)NCCCN1CCOCC1,i,i,43,i,i,i
O=C(O)/C=C\C(=O)Nc1ccc(N2CCN(c3ccc(Cl)c(Cl)c3)CC2)cc1,i,44,i,i,i,i
O=C(c1cccc(F)c1)N1CCCCN2[C@@H](CO)[C@@H](c3ccc(-c4ccc(F)cc4)cc3)[C@@H]2C1,nt,nt,nt,53,i,nt
O=C(C1CCCC1)N1CCCCN2[C@H](C1)[C@H](c1ccc(C#CC3(O)CCCC3)cc1)[C@@H]2CO,nt,nt,nt,i,i,nt
CC[C@@H](C)[C@@H]1CN([C@@H](C)CN2CCC[C@H]2CN2C(N)=NC[C@H]2CC(C)C)C(=N)N1CCCC1CCCC1,i,i,nt,i,i,i
COc1ccc(-c2ccc3c(c2)O[C@H](CN(C)C(C)=O)[C@H](C)CN([C@@H](C)CO)S3(=O)=O)cc1,nt,nt,nt,i,?,nt
COc1cccc(-c2ccc(C3[C@H]4CNC[C@@H]3N4C(=O)Nc3ccccc3Cl)cc2)c1 (stereo not given in full),nt,nt,nt,51!,nt,nt
C[C@H](CO)N1C[C@H](C)[C@H](CN(C)S(=O)(=O)c2cccs2)OCCCC[C@H](C)Oc2ccc(NS(=O)(=O)c3cn(C)cn3)cc2C1=O,nt,nt,nt,109,i,nt
CCCCCNc1nc(NCCCO)c(C#N)c2c1CN(C)CC2,i,i,i,nt,nt,i
CCOC(=O)c1c(NC(=O)CN(C)C2CCN(C)CC2)sc(C(=O)Nc2ccccc2)c1C,i,i,37,i,nt,i
CC(=O)OCCc1[nH]c2ccccc2c1C,i,i,i,i,i,i
C[C@@H]1CN([C@H](C)CO)C(=O)c2cc(NC(=O)c3ccncc3)ccc2O[C@@H](C)CCCCO[C@@H]1CN(C)Cc1ccc(C(=O)O)cc1,nt,nt,nt,100,i,nt
SMILES,UBC13 polyUb,PREPL inhibitor,DNA FID counter,RAD52 inh,RAD54 branch,MIN6 prolif
CO[C@@H]1CN(C)C(=O)c2ccc(NC(=O)C3CCOCC3)cc2OC[C@@H](C)N(C(=O)c2ccccc2)C[C@@H]1C,nt,nt,nt,i,i,nt
COc1cccc(NC(=O)N2[C@@H]3CNC[C@H]2C3c2ccc(-c3cccc(OC)c3)cc2)c1 (stereo not given in full),nt,nt,nt,66!,nt,nt
C[C@H](CO)N1C[C@H](C)[C@@H](CN(C)Cc2ccc(Cl)c(Cl)c2)Oc2ccc(NC(=O)NC3CCCCC3)cc2CC1=O,nt,nt,nt,i,i,nt
CN(C)c1cc(NC(=O)CN2CCCC2)c2ccccc2n1,i,i,55,i,78,i
COc1ccccc1-c1ccc(C2[C@@H]3CN(S(=O)(=O)c4ccccc4)C[C@H]2N3)cc1 (stereo not given in full),nt,nt,nt,55,nt,nt
Cc1ccc(C(=O)C[n+]2cc(-c3ccc(C)cc3)n3c2CCCCC3)cc1,i,i,39,nt,i,i
COCCNC(=O)C[C@H]1CC[C@H]2[C@@H](COc3ccc(NC(=O)C4CCCC4)cc3C(=O)N2C)O1,nt,nt,nt,i,i,nt
C[C@@H]1CN([C@H](C)CO)C(=O)c2cc(NC(=O)c3ccncc3)ccc2O[C@@H](C)CCCCO[C@H]1CN(C)Cc1ccc(C(=O)O)cc1,nt,nt,nt,99,i,nt
Cc1c(Cl)ccc(S(=O)(=O)NCCN2CCOCC2)c1Cl,i,i,i,i,i,i
Fc1ccc(-c2ccc(C3[C@@H]4CN(Cc5cccc(F)c5)C[C@H]3N4)cc2)cc1 (stereo not given in full),nt,nt,nt,94!,nt,nt
O=c1c(C(c2c(O)nc3n(c2=O)CCS3)c2cccc3ccccc23)c(O)nc2n1CCS2,i,i,i,nt,54,i
CSc1ccc(CCNS(=O)(=O)c2c(C)[nH]c(C)c2C(=O)N2CCCCC2)cc1,i,i,i,i,i,i
Cc1oc(-c2ccc(Cl)cc2)nc1CS(=O)CC(=O)NCCCN(C)C1CCCCC1 (stereo not given),i,57,i,nt,i,i
C/C(=N\Nc1nc(-c2ccccn2)nc2ccccc12)c1ccc(F)cc1,i,i,i,nt,i,i
Cc1cc(C)c(Nc2cc(S(=O)(=O)O)c(N)c3c2C(=O)c2ccccc2C3=O)c(C)c1,nt,57,44,nt,nt,nt
C#Cc1ccc([C@@H]2C=C(C(=O)N3CCN(Cc4ccc5c(c4)OCO5)CC3)O[C@H](OCCCCO)C2)cc1,i,45,i,i,i,i
Nc1ccc2c(c1)N1CCN=C1S2,i,i,i,nt,i,i
Cc1ccc(N/N=C2\CS(=O)(=O)N(C)c3ccsc32)cc1,i,72,i,i,i,i
